Test results as given in PubChem BioAssay AID488941 (The Scripps Research Institute Molecular Screening Center, 2010).
Some of the results follow. Unmarked numbers belong to inactive results.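 The calls were made as follows: active = mean activation above a set limit taken from an earlier procaspase-7 screen; inactive = the rest.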

Target: Caspase-7 (Homo sapiens) (UniProt P55210)
Test: procaspase-7 activators, counter-screen for procaspase-3 activator project, biochemical, absorbance, triplicate, human (AID 488941);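 also: 0% = DMSO wells and 100% = DMSO plus 5 µM procaspase-7 enzyme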
Conditions: recombinant procaspase-7, Ac-DEVD-pNA absorbance; at 8.5 µM; stronger effect = higher value; asp23/198/206-to-Ala mutant, cannot self-cleave

Sequence of Caspase-7 (Homo sapiens) (P55210 whole entry D23A/D198A/D206A): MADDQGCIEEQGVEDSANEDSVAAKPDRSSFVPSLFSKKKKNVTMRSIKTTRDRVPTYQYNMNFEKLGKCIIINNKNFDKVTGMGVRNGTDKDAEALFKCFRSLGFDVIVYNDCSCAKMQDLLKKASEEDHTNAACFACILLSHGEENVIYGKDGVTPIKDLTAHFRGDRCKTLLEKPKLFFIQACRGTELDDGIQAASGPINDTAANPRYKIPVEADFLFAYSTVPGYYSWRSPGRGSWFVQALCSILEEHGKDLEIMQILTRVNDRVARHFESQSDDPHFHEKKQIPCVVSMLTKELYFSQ

Structure (SMILES) | activation
COc1ccc(-c2sc3ccc(OC)cc3c2C#Cc2ccccn2)cc1 | 6.29%
CCOc1ccc2nc(NCCNS(=O)(=O)c3ccccc3)c(C#N)cc2c1 | -21%
COc1ccc(CCNC(=O)COC(=O)c2ccc[nH]c2=O)cc1 | 3.85%
O=C(CCNS(=O)(=O)c1ccccc1C(F)(F)F)NCc1ccc2c(c1)OCO2 | 1.59%
COc1ccccc1NS(=O)(=O)c1ccc(C(=O)N2CCN(c3ccccc3O)CC2)cc1 | 0.45%
Oc1ccccc1C1=NN(c2ccccc2)C(c2ccccc2)C1 (stereo unspecified) | -21.3%
Cc1nn(C)cc1CNC(=O)Nc1ccc(Cl)cc1 | 1.34%
COC(=O)c1cnc(Nc2cc(C)ccc2OC)c2ccccc12 | -21.2%
COC(=O)Cc1cc(=O)oc2c(C)c(O)ccc12 | -20.2%
CN1CCN(CCCNC(=O)c2ccc(/C=C3\Oc4ccccc4N(Cc4ccc(Cl)cc4)C3=O)cc2)CC1 | -19.9%
COc1ccc2nc(Nc3nc4ccc(NC(C)=O)cc4s3)sc2c1 | -1.13%
